Rows were chosen to be rich in hits. Some 1.3% of all compounds tested hit in one or more screens of this group.
BCLXL inh – blocks human Bcl-xL binding to Bim BH3 peptide. GST-Bcl-xL / FITC-Bim BH3 peptide fluorescence polarization. inhibition, % at 10.9 µM. hit rate 0.7% among 320,000. AID 2129;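 active means inhibition above the mean of all tested compounds plus 3 SD, cutoff set per campaign, cut at about 30% in these data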;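 further: 0% = DMSO wells and 100% = unlabeled Bim-BH3 peptide competitor; inhibitors lower millipolarization by displacing the labeled peptide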
Target sequence (Q07817 whole entry, looked up): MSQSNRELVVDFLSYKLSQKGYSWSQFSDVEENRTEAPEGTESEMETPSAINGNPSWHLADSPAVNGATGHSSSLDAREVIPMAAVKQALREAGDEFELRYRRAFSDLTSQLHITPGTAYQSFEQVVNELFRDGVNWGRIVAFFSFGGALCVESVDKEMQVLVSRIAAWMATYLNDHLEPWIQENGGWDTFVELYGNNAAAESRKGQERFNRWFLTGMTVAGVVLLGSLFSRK
MEX-5 binding – C. elegans MEX-5 TCR-2 RNA binding activity; Q9XUB2; MEX-5/FITC-TCR2 RNA binding, fluorescence polarization; hits give low values; hit rate 0.38% among 300,000; activity score (negative = inhibition of binding), % at 10 µM; AID 1832;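 active means inhibition past about -25% in most replicates, and total fluorescence under double the plate's negative control median, limit read from the data; inconclusive means replicates evenly split on the limit, or fluorescence at least double controls; inactive means too little inhibition in most replicates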;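 further: 0% = DMSO and -100% = 5 µM competing unlabeled TCR2 RNA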
eLon inh – inhibits E. coli Lon protease. inhibition, % at 7.94 µM. AID 602123. purified E. coli Lon protease, fluorescence polarization. hit rate 0.42% among 360,000. P0A9M0; in the data active means inhibition above about 13%, passing the limit was not always enough;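 further: 0% = enzyme with probe and DMSO and 100% = no enzyme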
GLD-1 TGE inh – GLD-1-TGE RNA interaction inhibition (C. elegans); purified GLD-1 + fluorescein TGE RNA, fluorescence polarization; AID 2280; inhibition, % at 5.96 µM; hit rate 0.44% among 320,000;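 active means percent inhibition above a per-plate cutoff, the plate mean of test compounds plus 3 SD, cut at about 30% in these data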;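 further: 0% = DMSO wells with GLD-1 and probe and 100% = wells lacking GLD-1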
EBV gp42 inh – EBV gp42 inhibition. Fluorescence polarization binding assay, mP read-out. inhibition, % (tested at 21.74 µM). hit rate 0.42% among 220,000. AID 1085; in the data active means inhibition above about 50%
Target sequence (Q1HVG2 whole entry, looked up): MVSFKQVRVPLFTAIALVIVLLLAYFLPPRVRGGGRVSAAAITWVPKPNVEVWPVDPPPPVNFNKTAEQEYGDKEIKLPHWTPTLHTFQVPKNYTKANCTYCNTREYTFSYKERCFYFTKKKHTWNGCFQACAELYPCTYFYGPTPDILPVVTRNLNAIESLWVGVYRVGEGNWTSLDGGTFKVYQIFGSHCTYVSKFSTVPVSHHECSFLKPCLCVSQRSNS
Active calls of the source: *.

O=c1cc2c(=O)oc3cc(O)c(O)oc3c2c(O)c1O was read as MEX-5 binding -84*, eLon inh -6 and EBV gp42 inh -12.
Screening CN(C)c1ccc(NC(=O)CSCc2nc3c(nnn3Cc3ccc(F)cc3)c(=O)[nH]2)cc1 returned BCLXL inh 6, MEX-5 binding -1, eLon inh 8, GLD-1 TGE inh 4 and EBV gp42 inh -6.
For O=C(NCCNCc1ccccn1)c1ccco1 the results were BCLXL inh 10, MEX-5 binding -7, eLon inh -2, GLD-1 TGE inh -4 and EBV gp42 inh -4.
O=C1/C(=N\S(=O)(=O)c2cccs2)C([n+]2ccc(CCCc3ccccc3)cc2)=C([O-])c2ccccc21 was read as BCLXL inh 13, MEX-5 binding -40*, eLon inh -3, GLD-1 TGE inh 3 and EBV gp42 inh 35.
COc1ccc(C(=O)NNC(=O)Cc2nc3ccccc3n2C)cc1 was read as eLon inh -1 and GLD-1 TGE inh 2.
`CC1(O)C(=O)C=C2C=C(C3CC3)OC=C2C1=O` (stereo unspecified) gave BCLXL inh 21, MEX-5 binding -60* and GLD-1 TGE inh 23.
Cc1ccc(N2C(=O)C3C(C(=O)c4ccccc4)=NN(c4ccccc4)C3C2=O)cc1 (stereo unspecified) was read as BCLXL inh 1, MEX-5 binding inconclusive, eLon inh 1, GLD-1 TGE inh -11 and EBV gp42 inh 53*.
`NS(=O)(=O)c1ccc(-c2cccc(/C=C3\SC(=O)NC3=O)c2)cc1` gave BCLXL inh -2, MEX-5 binding -36*, eLon inh -4 and GLD-1 TGE inh 0.
CCOC(=O)/C(C#N)=C/c1cc2ccccc2nc1N1CCCCC1 was read as BCLXL inh 6, MEX-5 binding -39*, eLon inh -9, GLD-1 TGE inh -5 and EBV gp42 inh 60*.
C[C@H]1C(=O)N(C)CCN1C(=O)c1ccc(OC2CCN(CCc3ccccc3)CC2)cc1 was read as eLon inh -5.
Screening O=C(/C=C/c1ccco1)Nc1cccc2cccnc12 returned BCLXL inh 51*, MEX-5 binding -7, eLon inh -1, GLD-1 TGE inh 30 and EBV gp42 inh 12.
`COc1ccc(C(=O)Nc2cccc(-c3cc4ccccc4oc3=O)c2)cc1[N+](=O)[O-]` gave BCLXL inh 2, eLon inh 4, GLD-1 TGE inh 6 and EBV gp42 inh 58*.
Cc1nccn1CCCNC(=O)CC1C(=O)NCCN1Cc1ccc(F)cc1Cl (stereo unspecified) was read as BCLXL inh 11, MEX-5 binding 1, eLon inh 3 and GLD-1 TGE inh 7.
`O=C(CNC(=O)/C=C/c1ccco1)N=Nc1c(O)[nH]c2ccccc12` gave BCLXL inh 20, MEX-5 binding -29*, eLon inh 2 and GLD-1 TGE inh -2.
Screening Cc1ccc(-c2cc(C(=O)NN3CCOCC3)c3cc(Br)ccc3n2)o1 returned BCLXL inh 7, MEX-5 binding -1, eLon inh -6, GLD-1 TGE inh 5 and EBV gp42 inh 3.
Cc1cc(C(F)(F)F)c2c(n1)sc1c(O)cc(=O)[nH]c12 was read as BCLXL inh 4, MEX-5 binding 1, eLon inh -1, GLD-1 TGE inh 3 and EBV gp42 inh -2.
`COc1ccc(S(=O)(=O)NC(C)c2ccc3c(c2)OCCO3)cc1` (stereo unspecified) gave eLon inh 2.
CCOC(=O)c1cc2c(=O)n3ccccc3nc2n(C(C)C)c1=NC(=O)c1ccncc1 was read as BCLXL inh 5, MEX-5 binding -32*, eLon inh -6, GLD-1 TGE inh 9 and EBV gp42 inh -22.
Screening Cc1nc2ccc(NC(=S)N3CCN(c4ccccn4)CC3)cc2nc1C returned BCLXL inh 5, MEX-5 binding 0, eLon inh -5, GLD-1 TGE inh 4 and EBV gp42 inh -18.
`COCCNC(=O)C1(C)CCCN(C(=O)c2ccc(C)c(F)c2)C1` (stereo unspecified) gave eLon inh -7.
`CCN(CC)c1ccc(/C=C(/C#N)c2nc3ccccc3[nH]2)c(OC(C)C)c1` gave BCLXL inh -26, MEX-5 binding -33*, eLon inh -479, GLD-1 TGE inh -51 and EBV gp42 inh 48.
Screening O=C1N=c2ccc(Br)cc2=C1c1sc(=O)[nH]c1O returned BCLXL inh 20, MEX-5 binding -26* and GLD-1 TGE inh 2.
Screening CCN1C(=O)[C@H]2[C@H]3CN=C(SCc4ccc(C)cc4)N3[C@@](Cc3ccccc3)(C(=O)OC)[C@H]2C1=O returned eLon inh -2.
Screening NC(=O)c1snnc1-c1ccccc1 returned BCLXL inh 6, MEX-5 binding -29*, eLon inh 2, GLD-1 TGE inh 1 and EBV gp42 inh -14.
CC(C(=O)Nc1cccnc1)N1C(=O)C2C3C=CC(C3)C2C1=O (stereo unspecified) was read as BCLXL inh 89*, MEX-5 binding 0, eLon inh -1, GLD-1 TGE inh -4 and EBV gp42 inh 0.
O=C1c2cccc3cccc(c23)C(=O)N1CCO was read as eLon inh 12.
`CCCCCCSc1ccc([C@@H]2[C@@H]3C(=O)N(C)C(=O)[C@@H]3[C@]3(C(=O)OC)CCCCN23)cc1OC` gave BCLXL inh 5, MEX-5 binding 3, eLon inh -6 and GLD-1 TGE inh 2.
`O=c1c(-c2ccc(Br)cc2)[n+]([O-])c2ccccc2n1OCc1ccccn1` gave BCLXL inh 9, MEX-5 binding -2, eLon inh -7, GLD-1 TGE inh -5 and EBV gp42 inh 8.
For COc1cc(/C=N/Nc2nc3ccccc3s2)cc([N+](=O)[O-])c1O the results were BCLXL inh 34*, MEX-5 binding -3, eLon inh 10, GLD-1 TGE inh -5 and EBV gp42 inh 8.
For CCN(CC)C(=O)/C(=C\c1ccc(Br)cc1)NC(=O)c1ccccc1OC the results were BCLXL inh 7, MEX-5 binding 1, eLon inh -5, GLD-1 TGE inh -4 and EBV gp42 inh 61*.
`CC1(C)Cc2c(C#N)c(N3CCN(C(=O)c4ccco4)CC3)nc(-c3ccco3)c2CS1` gave BCLXL inh 35*, MEX-5 binding 2, eLon inh 3, GLD-1 TGE inh 8 and EBV gp42 inh 1.
COc1ccc(CCNC(=O)c2sc(=S)n(C)c2N)cc1 was read as BCLXL inh 3, MEX-5 binding -1, eLon inh 7, GLD-1 TGE inh -4 and EBV gp42 inh -11.
For COc1ccc(C(=O)c2sc3nc(-c4ccc(OC)cc4)ccc3c2N)cc1 the results were BCLXL inh -4, MEX-5 binding -16, eLon inh -23, GLD-1 TGE inh -18 and EBV gp42 inh -1.
COc1ccc(C(=O)/C=C/Nc2ccc([N+](=O)[O-])cc2C)cc1OC was read as BCLXL inh -7, MEX-5 binding -43*, eLon inh -11, GLD-1 TGE inh 3 and EBV gp42 inh -28.

Screens as filed in PubChem BioAssay.
